In PubChem BioAssay AID2685 (National Center for Advancing Translational Sciences (NCATS), 2010) one finds Potency, cell number change and lipid storage change, negative = inhibition data, which are given here for 65 molecules.

The campaign covered roughly 320,000 compounds. About 2,100 (0.66%) were called active. About 53% were inconclusive and are not listed. This is one part of a sample in which actives are shown more often than they occur. Calls follow the shape of the dose curve; as a rule, active = well fitted inhibition curve with a large enough effect in the signal ratio, with a control signal flat (not every such curve was filed as active); inconclusive = small, poorly fitted or top-dose-only effect, or effect the other way, or a change in a side signal; inactive = flat fitted curve, though single readings scatter; the % refers to the signal ratio.
Potency is read from the fitted curve at half-maximal effect.

A short description of this assay: qHTS Assay for Lipid Storage Modulators in Drosophila S3 Cells.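 As to cell number change: cells counted by Cell Tracker Red CMTPX staining in the red channel.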 As to lipid storage change, negative = inhibition: % is scaled to controls: 0 for no effect and ±100 for the full control effect. Particulars: BODIPY lipid droplet fluorescence, 18-24 h, cells fed with added oleic acid; cell number change: measured here: cell count max response; series mostly up to 46.1 µM. The method, boiled down: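 Laser-scanning cytometry quantifies lipid droplet accumulation (500–530 nm total intensity; droplet/cell object ratio) in oleic acid-fed (400 uM added) Drosophila S3 cells treated with a concentration series. 20 uM Triacsin C defined 100% inhibition.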
A general note: In qHTS, concentration-response curves come from the screen itself.
Turning to `Brc1cccc(-c2nnc(-c3ccccc3)o2)c1`, the Potency entry was “inactive” and the cell number change was 1.68%.
With `CN(C1CCCC1)C1CCN(C(=O)CNC(=O)/C=C/c2cccc(C(F)(F)F)c2)CC1`, the Potency result is “inactive” and the cell number change was 8.56%.
In the case of `O=C(NCCc1csc(-c2cccnc2)n1)c1ccco1`, the cell number change was 14.6% and the lipid storage change, negative = inhibition was 1.09% [at 9.22 µM] (inactive).
Take `COc1cccc(N2C(N)=NC(N)=NC2(C)C)c1`: the Potency entry was “inactive” and the cell number change stood at -1.01%.
The matching figures for `Cc1ccc(NC2OC(CO)C(O)C(O)C2O)cc1` (stereo unspecified): “inactive” and -12.8%.
In the same order, the values of `CC1(C)CC2(C)Nc3ccccc3N2C(=S)N1` (stereo unspecified) are “inactive” and -13.1%.
Turning to `CC(C)c1nc2sc3c(=O)[nH]cnc3c2c2c1CCC2`, the Potency entry was “inactive” and the cell number change was -2.67%.
In the same order, the values of `CCN(CC)CCCN1C(=O)C2C(C(=O)Nc3ccc(C(C)C)cc3)C3C=CC2(O3)C1C(=O)NC1CCCCC1` (stereo unspecified) are 16.4 µM (active) and 8.06%.
Consider `CCn1c(=S)[nH]c2cc(C(=O)OC)ccc2c1=O`, for which the Potency result was “inactive” and the cell number change was 11.1%.
For the molecule `COC(=O)C(C)n1nc(C)n(-c2ccc(C)cc2)c1=O` (stereo unspecified), the Potency result is “inactive” and the cell number change is -11.2%.
As to `COc1ccc2oc(C(=O)OC(C)C(=O)Nc3ccc(N4CCOCC4)cc3)c(C)c2c1` (stereo unspecified), the Potency was 7.31 µM (active) and the cell number change was -30.5%.
The matching figures for `O=C(NC1CCCc2ccccc21)c1ccccc1` (stereo unspecified): “inactive” and 96.9%.
As for `CC(NC(=O)C1CCCCC1)c1ccc2c(c1)OCCO2` (stereo unspecified), the Potency entry is “inactive”.
Same read-out and setting: next, `O=[N+]([O-])c1cccc(S(=O)(=O)N/N=C/c2ccc(O)cc2)c1`: “inactive”.
On to `CCOc1ccc(/C=N/NC(=O)c2cc3ccccc3cc2OC)cc1`, for which the Potency entry was “inactive”.
As to `C=CCN(C(=O)c1csnn1)C(C(=O)NC1CCCC1)c1ccccc1F` (stereo unspecified), the Potency result was “inactive” and the cell number change was -7.62%.
On to `Nc1nnc(SCC(=O)Nc2ccc(S(=O)(=O)N3CCOCC3)cc2)s1`, for which the Potency entry is “inactive”.
For the molecule `O=C(c1cccc(Cl)c1)N1CCCC(C(=O)N2CCCCCC2)C1` (stereo unspecified), the Potency entry was “inactive” and the cell number change worked out at -0.867%.
In the same order, the values of `CCc1nc(SCC(=O)Nc2ccccc2)c2c(=O)n(C)c(=O)n(C)c2n1` are 7.31 µM (active) and -27.3%.
As to `CCCCC1=CC2=CC(=O)C(C)(OC(=O)CC)C(=O)C2=CN1CCCCO` (stereo unspecified), the Potency entry was “inactive” and the cell number change came out at 9.55%.
The matching figures for `Cc1ccc(N=Nc2ccc(O)c3ncccc23)cc1`: “inactive” and -11.6%.
Take `C/C(=N\Nc1cc(N2CCOCC2)nc(C)n1)c1ccc(F)cc1`: the Potency entry was “inactive” and the cell number change is -23.7%.
The matching figures for `CNc1c(NS(=O)(=O)c2ccc(OC)c(Cl)c2)c(=O)oc2ccccc12`: 16.4 µM (active) and -27.3%.
The matching figures for `N=c1c(C(=O)NC2CCCC2)cc2c(=O)n3ccccc3nc2n1C1CCCC1`: “inactive” and -15.6%.
Turning to `COc1ccc(CNC(=O)CN2c3ccccc3S(=O)(=O)c3ccccc32)cc1`, the Potency result was “inactive”.
On to `CSc1nnc(-c2ccncc2)n1CCCN1CCCC1=O`, for which the Potency was 0.731 µM (active) and the cell number change is -16.4%.
The matching figures for `COc1ccc(CCNc2ncnc3sc(C)cc23)cc1OC`: 4.11 µM (active) and -27%.
Consider `Cc1ccc(CN2CCN(/N=C/c3sccc3C)CC2)c(C)c1`, for which the Potency entry was “inactive” and the cell number change was -17.1%.
Consider `Cc1ccc(NC(=O)COC(=O)CSC(=S)N2CCOCC2)cc1C`, for which the Potency result is “inactive” and the cell number change is 1.5%.
As for `CCCn1c(/C=N/Nc2nc3ccccc3[nH]2)nc2ccccc21`, the Potency was 13 µM (active) and the cell number change was -13.7%.
With `CCCC(=O)CN1C(=O)C2(OCCO2)c2ccccc21`, the Potency result is “inactive” and the cell number change was -15.8%.
In the same order, the values of `O=C(CCN1C(=O)S/C(=C\c2ccccc2)C1=O)NC1CCS(=O)(=O)C1` (stereo unspecified) are “inactive” and -15.9%.
The matching figures for `CCOc1ccc(Br)cc1S(=O)(=O)NCc1ccncc1`: “inactive” and 3.33%.
Take `COc1ccc(-n2nc(C(=O)NCC(=O)N3CCN(Cc4ccccc4)CC3)c3ccccc3c2=O)cc1`: the Potency is 0.651 µM (active) and the cell number change was 5.41%.
On to `CC(C)CNS(=O)(=O)c1ccc(OCC(=O)Nc2ccc3c(c2)OCCO3)cc1`, for which the Potency result is “inactive”.
On the same count and under the same terms, next, `CC(=O)Nc1ccc(NC2=CC(=O)CC(C)(C)C2)cc1`: “inactive”.
On to `COc1cc(OC)c(C(=O)OCC(=O)NCCC2=CCCCC2)cc1OC`, for which the Potency result was “inactive” and the cell number change was -12.4%.
In the same order, the values of `CCOC(=O)c1cccc(NS(=O)(=O)Cc2ccccc2)c1` are “inactive” and -5.1%.
Turning to `O=C1c2ccccc2C(=O)c2c1cccc2N1CCN(Cc2ccccc2)CC1`, the Potency was 18.4 µM (active).
In the case of `CC1(C)Cc2cccc(OCC(=O)NCc3ccc(F)cc3)c2O1`, the Potency entry was “inactive” and the cell number change was 2.51%.
Take `CC(=O)N1CCCc2cc(S(=O)(=O)Nc3ccc(C)cc3C)ccc21`: the Potency result was “inactive” and the cell number change was 19.8%.
With `CCOc1ccc(NC(=O)c2cc(S(=O)(=O)N3CCOCC3)cs2)cc1`, the Potency entry is “inactive” and the cell number change amounted to -10.9%.
Take `CC(C)NC(=O)c1ccc2c(c1)N(CC(=O)NC1CCCCC1)C(=O)C(C)(C)O2`: the Potency result is “inactive” and the cell number change was 19%.
Take `Cc1ccc(-n2c(SCc3cn4ccsc4n3)nc3ccccc3c2=O)cc1`: the Potency entry is “inactive” and the cell number change was found to be -7.5%.
The matching figures for `Cc1ccc2nc(SC(C)C(=O)N3CCCC3)[nH]c2c1` (stereo unspecified): “inactive” and 17.4%.
Consider `COc1ccc(CCN(C)C(=O)c2cc(-c3ccccc3)nc3ccccc23)cc1OC`, for which the Potency result was “inactive” and the cell number change turned out to be -2.7%.
`Cn1c(=O)oc2cc(S(=O)(=O)N3CCCCC3)ccc21`: the Potency result was “inactive” and the cell number change was 4.27%.
In the same order, the values of `CCn1cc([N+](=O)[O-])c(C(=O)Nc2nc(-c3ccc(C)cc3)c(C)s2)n1` are 4.61 µM (active) and 18.4%.
Turning to `Fc1ccc(NC(=S)N2CCc3ccccc32)cc1`, the Potency was 16.4 µM (active) and the cell number change is -10.9%.
In the same order, the values of `Cc1cccc(NC(=O)CSc2nnc(CNC(=O)c3ccco3)o2)c1` are “inactive” and -11.3%.
With `Nc1cccc2c1C(=O)N(C(=O)/C=C/c1cccc(F)c1)C2=O`, the Potency result is “inactive” and the cell number change was -23.5%.
Take `COc1ccc(NC(=O)CCCNC(=O)Cn2cnc3sc(C)c(C)c3c2=O)cc1OC`: the Potency result is “inactive” and the cell number change came to 19.7%.
Regarding `CC(=O)c1ccc(NC(=O)CSc2ccc3nnc(-c4cccnc4)n3n2)cc1`, the Potency result is “inactive” and the cell number change is 1.01%.
The matching figures for `CCCn1c(N)c(C(=O)CN(C)CC(=O)Nc2ccccc2C(F)(F)F)c(=O)[nH]c1=O`: 7.31 µM (active) and -17.2%.
Turning to `O=C(NCCCN1CCOCC1)C1(c2ccccc2)CCCC1`, the Potency result was “inactive” and the cell number change was -15.4%.
In the same order, the values of `COCc1cc(CN2CCN(Cc3ccsc3)C(CCO)C2)ccc1OC` (stereo unspecified) are “inactive” and 9.7%.
On to `CN1CCc2c(sc(NC(=O)c3ccc(C(=O)c4ccccc4)cc3)c2C(N)=O)C1`, for which the Potency entry was “inactive” and the cell number change is 0.647%.
In the same order, the values of `O=C(Cn1nc2ccccc2n1)N/N=C/c1ccc(F)cc1` are “inactive” and -8.94%.
Turning to `Cc1cc(C)c(O)c(NC(=S)NC(=O)Cc2ccccc2)c1`, the Potency result was “inactive” and the cell number change worked out at -14.2%.
For the molecule `Cc1ccc(NC(=O)Nc2nc3ccc(S(C)(=O)=O)cc3s2)cc1`, the Potency result was “inactive” and the cell number change amounted to 0.9%.
In the same order, the values of `O=S(=O)(c1ccc2ccccc2c1)N1CCN(C2CCN(Cc3ccccc3)CC2)CC1` are 5.8 µM (active) and 21%.
The matching figures for `Cc1ccccc1C(=O)NC1CCN(C(=O)Nc2ccc(F)cc2)CC1`: “inactive” and 8.56%.
The matching figures for `Cc1ccccc1NC(=O)COC(=O)c1ccc(S(C)(=O)=O)c([N+](=O)[O-])c1`: 25.9 µM (active) and -15.7%.
As to `O=C(Nc1ccc(Cl)cn1)c1cccc(S(=O)(=O)N2CCCCC2)c1`, the Potency result is “inactive” and the cell number change is 14.3%.
Turning to `Cc1ccccc1-n1c(SCC(=O)O)nc2sc3c(c2c1=O)CCCC3`, the Potency result is “inactive”.
